# Out of some 300,000 compounds screened, about 2,500 (0.83%) were called active.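 How the source made its calls: active means inhibition above the mean of all tested compounds plus 3 SD, set per screening campaign (cut at about 24% in these data); inactive means the rest.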 The entries come from a sample that favours actives as a whole.
# System: tRNA 2'-phosphotransferase TPT1 (Candida albicans SC5314)
# Assay: Candida albicans TPT1 enzyme inhibitors, primary screen, biochemical, fluorescence polarization (AID 1962);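 further: plate controls were DMSO alone for no effect and ferristatin control at 100 nM for full effect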
# Settings: recombinant caTPT1, FP RNA substrate dephosphorylation; at 5 µM; active compounds read high
row,SMILES,inhibition
1,Cc1cccc2cc3c(N)c(C(=O)N4CCCc5ccccc54)sc3nc12,45.2% (active)
2,NS(=O)(=O)c1cccc(NC(=O)CN2CCCc3ccccc32)c1,14.5% (inactive)
3,Cc1ccc(NC(=O)Nc2nnc(-c3ccncc3)s2)cc1,-0.82% (inactive)
4,O=C(c1cc(-c2ccc(F)cc2)on1)N1CCN(c2ccc(F)cc2)CC1,-5.93% (inactive)
5,CCCNC(=S)N1CCC(NC(=O)c2ccc(OC)cc2)CC1,3.14% (inactive)
6,CN(C)/C=C1/Nc2ccccc2C1=O,-4.8% (inactive)
7,C[n+]1ccc(/C=C/c2c[nH]c3ccccc23)cc1,56% (active)
8,CCCCCCc1cc2cc(-c3nnc(-c4ccccc4)o3)c(=O)oc2cc1O,133% (active)
9,CCN(CC)c1ccc(/C=N/NC(=O)c2cnccn2)c(O)c1,1.75% (inactive)
10,COc1cccc(OC)c1C(=O)Nc1sc2c(c1C(N)=O)CCCC2,-0.1% (inactive)
11,CC(=O)Oc1cccc(C(=O)Nc2ccccc2NC(=O)c2cccc(OC(C)=O)c2)c1,-1.86% (inactive)
12,CCN1C(=O)/C(=c2\s/c(=C3\Sc4ccccc4N3C)c(=O)n2C)N(C)C1=S,-1.53% (inactive)
13,COc1ccccc1C(=O)NCCC(=O)NCC(c1ccco1)N1CCCCC1 (centres undefined),1.82% (inactive)
14,COc1cc(/C=C(\C#N)c2nc3ccccc3[nH]2)ccc1O,96.4% (active)
15,Cc1ccc(C)c(C(=O)N2CCC(n3nccc3NC(=O)C3CC3)CC2)c1,1.61% (inactive)
16,N#C/C(=C(/O)COC(=O)COc1ccc(Cl)cc1)c1nc2ccccc2[nH]1,35% (active)
17,O=C1/C(=C\c2ccsc2)NC(=S)N1c1ccccc1,0.45% (inactive)
18,Cc1ccc(-n2c(C)cc(/C=N/Nc3ccc([N+](=O)[O-])cn3)c2C)c(C)c1,66.7% (active)
19,Cc1c(C)c2ccc(OCC(=O)N3CCC(C(=O)O)CC3)c(C)c2oc1=O,-2.74% (inactive)
20,CC(=O)Nc1cccc(Oc2cc(C#N)c(C#N)cc2N2CCOCC2)c1,-0.51% (inactive)
21,O=C(Cc1nc2ccccc2[nH]c1=O)c1ccc(Cl)cc1,52.4% (active)
22,O=C1CN(C(=O)c2ccccc2F)C(c2ccc(F)cc2)c2cc(F)ccc2N1 (centres undefined),0.25% (inactive)
23,CN1CCN(CCC(=O)N/N=C/C=C2\N(C)c3ccccc3C2(C)C)CC1,11.7% (inactive)

row,SMILES,inhibition
1,Cc1ccc([C@@H]2CC=C(C(=O)O)[C@H](c3cccc(Cl)c3)N2S(=O)(=O)c2ccc(C)cc2)cc1,-3.07% (inactive)
2,Cc1[nH]c(C)c(S(=O)(=O)N2CCN(c3cccc(C(F)(F)F)c3)CC2)c1C(=O)N1CCCCC1,-0.13% (inactive)
3,CC(NC(=O)CC1SC(N)=NC1=O)c1ccccc1 (centres undefined),2.18% (inactive)
4,COc1cccc(C2CC(c3cccs3)=NN2C(=O)CSC2=NCCS2)c1OC (centres undefined),-2.93% (inactive)
5,CC(C)CN1CCNC(=O)C1CC(=O)N(C)CC1CCOCC1 (centres undefined),-5.14% (inactive)
6,COC(=O)Cn1cnc2scc(-c3ccc(C)c(C)c3)c2c1=O,1.3% (inactive)
7,CCOc1ccc(CNC(=O)C2CCCN(c3nnc(C)c4c(C)n(-c5ccccc5)nc34)C2)cc1 (centres undefined),1.81% (inactive)
8,CC(C)(C)NC(=O)COC(=O)c1cc(Cl)ccc1[N+](=O)[O-],-0.54% (inactive)
9,CC(=O)c1sc(N/N=C/c2ccc(C(C)C)cc2)nc1C,23% (inactive)
10,CCC(C)(C)c1ccc(Oc2ccc(NC(=O)COC(=O)C3=COCCO3)cc2)cc1,0.08% (inactive)
11,Cc1ccc(Nc2nnc(SCC(=O)c3cc4ccccc4o3)s2)cc1C,9.66% (inactive)
12,CCOC(=O)c1c(NC(=O)NC(C)(C)C)sc2c1CCN(C)C2,2.5% (inactive)
13,CN(C)CCCn1c(N)c(C#N)c2nc(C#N)c(C#N)nc21,75.1% (active)
14,CCN(CC)P(=O)(Nc1ccc(SC(F)F)cc1)c1ccc(N(C)C)cc1NC(=O)c1ccco1 (centres undefined),-3.15% (inactive)
15,O=c1oc2ccccc2c(CNc2ccccc2)c1[N+](=O)[O-],-2.94% (inactive)
16,COc1ccc(C(=O)NC(C)c2nccs2)cc1OC1CCN(C(C)C)CC1 (centres undefined),1.11% (inactive)
17,COc1cc(N2CCCC2)c(OC)cc1/C=C(/C#N)c1cccc(Br)c1,103% (active)
18,CN(C)C1=NC[C@H](Cc2ccccc2)N1CCc1ccc(F)cc1,-4.71% (inactive)
19,COc1ccc(CCNS(=O)(=O)c2cccc3cccnc23)cc1OC,1.77% (inactive)
20,Cc1ccc(Nc2ccc(C(N)=O)cc2[N+](=O)[O-])cc1,-0.98% (inactive)
21,Cc1ccc2c(c1)N(CC(=O)N1CCOCC1)C(=O)CO2,1.05% (inactive)
22,Cc1nn(-c2ccccc2)c(C)c1NC(=O)COc1ccc(Cl)cc1Cl,-4.09% (inactive)
23,S=C(Nc1cccc(Br)c1)N1CCn2cccc2C1c1cccnc1 (centres undefined),1.48% (inactive)

row,SMILES,inhibition
1,CCOc1cc(-c2cc(-c3ccc(NC(C)=O)cc3)nc(N)c2C#N)ccc1O,2.32% (inactive)
2,Cc1ccc(Nc2ccccc2N)cc1,38.5% (active)
3,COC(=O)C1=C(N)Oc2c(oc(CO)cc2=O)C1c1c(F)cccc1Cl (centres undefined),-1.2% (inactive)
4,CNc1nc2c(C)cccn2c(=O)c1C=Nc1ccc(OC)cc1,1.1% (inactive)
5,COc1ccccc1NC(=O)COC(=O)c1ccccc1SCC(=O)N1CCCC1,0.11% (inactive)
6,CN1C(=O)/C(=C/C=C2\SCCN2C)OC1=S,124% (active)
7,CC(C)NC(=O)c1ccc(Cl)cc1Cl,-0.44% (inactive)
8,CCC(=C/c1sc2ccc3ccccc3c2[n+]1C)/C=C1\Sc2ccc3ccccc3c2N1C,92% (active)
9,O=C(CNC(=O)c1ccc(F)cc1)c1ccccc1,5.07% (inactive)
10,N#CCc1ccc(NC(=O)c2ccccc2C(=O)Nc2ccc(CC#N)cc2)cc1,-2.77% (inactive)
11,O=S(=O)(c1cccc(Cn2nnc(-c3ccc(F)cc3)n2)c1)N1CCOCC1,0.07% (inactive)
12,CCN1/C(=C\c2ccc3ccccc3[n+]2CC)Sc2cc(C)ccc21,68.7% (active)
13,CN=c1scc(-c2cc(OC)ccc2OC)n1/N=C/c1c(C)[nH]c2ccccc12,62.6% (active)
14,O=C1OC(/C=C/c2ccccc2)=NC/1=C/c1ccco1,1.61% (inactive)
15,CC(=O)n1c(C=Nc2ccccc2)c(O)c2ccccc21,37.8% (active)
16,Cc1ccc2cc(/C=N/Nc3ccc(C(=O)O)cc3)c(Cl)nc2c1,24.6% (active)
17,CC(C)CCN1NC2(CCC(C)CC2)NC1=S (centres undefined),2.43% (inactive)
18,CCC1C/C(=C/c2cccs2)C(=O)/C(=C/c2cccs2)C1 (centres undefined),14.5% (inactive)
19,CN1CCN(Cc2nc3cc(NC(=O)COc4ccc([N+](=O)[O-])cc4)ccc3n2C)CC1,-2.77% (inactive)
20,CC(=O)Nc1ccc(S(=O)(=O)N(C)c2nc3ccccc3nc2Cl)cc1,-0.11% (inactive)
21,COc1ccccc1CC(=O)NCCc1c[nH]c2ccccc12,-1.76% (inactive)
22,Cc1cccc(NC(=O)c2ccc(COc3ccccc3[N+](=O)[O-])o2)n1,31.1% (active)
23,CN1C(=O)CC(c2ccccc2)C1=O (centres undefined),-3.97% (inactive)

row,SMILES,inhibition
1,CS(=O)(=O)N(CC(=O)N/N=C/c1ccccn1)c1ccc(Oc2ccccc2)cc1,-0.87% (inactive)
2,COCCNC(=O)C1CCN(C(=O)C2CC(=O)N(c3ccc(C)cc3)C2)CC1 (centres undefined),1.54% (inactive)
3,CCOC(=O)c1sc(/N=C/C2=C(O)CC(C)(C)CC2=O)c(C(=O)OCC)c1C,-1.8% (inactive)
4,O=C1c2ccccc2NC(c2ccc(-c3cccc(Cl)c3)o2)N1O (centres undefined),2.03% (inactive)
5,Cc1ccc2nc(/C(C#N)=C\c3ccc(OC(=O)c4cccs4)cc3)[nH]c2c1,4.21% (inactive)
6,CCCC(=O)Nc1ncnc2c1ncn2[C@@H]1O[C@@H]2OP(=O)(O)OC[C@H]2[C@H]1OC(=O)CCC,-4.36% (inactive)
7,CC(C)(C)OC(=O)NNc1c2ccccc2nc2ccccc12,-0.98% (inactive)
8,COc1ccc(Cn2c(C)c(C)c(C#N)c2NC(=O)Nc2ccc(F)cc2)cc1,0.17% (inactive)
9,COc1cccc(CNC(=O)C2CCCN(S(=O)(=O)N3CC(C)CC(C)C3)C2)c1 (centres undefined),-2.25% (inactive)
10,NS(=O)(=O)c1ccc(NC(=S)NNC(=O)c2cccs2)cc1,-0.11% (inactive)
11,CC(=O)N1c2ccccc2N(Cc2ccc([N+](=O)[O-])cc2)C(=O)C1(C)C,9.11% (inactive)
12,O=C(CSc1nc2ccc([N+](=O)[O-])cc2[nH]1)c1ccc(Cl)cc1,-2.05% (inactive)
13,CCN1/C(=C/c2ccc3ccc(C)cc3[n+]2CC)Sc2ccccc21,49.5% (active)
14,CC1CCN(C(=O)c2ccc(CSc3ccc(Cl)cc3)cc2)CC1,-4.05% (inactive)
15,CCCOc1ccc(Cn2c(O)cc(=O)[nH]c2=O)cc1,48.6% (active)
16,CO[C@@H]1[C@@H](OC(N)=O)[C@@H](O)C(Oc2ccc3c(O)c(NC(=O)c4ccc(O)c(CC=C(C)C)c4)c(=O)oc3c2C)OC1(C)C (some centres undefined),-0.98% (inactive)
17,CCOC(=O)c1cc2c(=O)[nH]c(C(Cl)(Cl)Cl)nc2o1,1.15% (inactive)
18,CCOc1ccc(-n2c(O)c(/C=N/c3ccnn3Cc3ccncc3)c3ccccc3c2=O)cc1,44.3% (active)
19,CCN1CCN(C(=O)N[C@@H](C(=O)N[C@@H]2C(=O)N3C(C(=O)O)=C(CSc4nnnn4C)CS[C@H]23)c2ccc(O)cc2)C(=O)C1=O,-2.09% (inactive)
20,CC(=O)c1ccc(N2C(=NC(=O)C(C)C)SC3CS(=O)(=O)CC32)cc1 (centres undefined),-0.98% (inactive)
